The results in this text go back to PubChem BioAssay (NCATS).

Records with an inconclusive call do not appear. A call without a number means that no potency is given here. The source made the active and inactive calls. Calls come from the whole dose curve; as a rule, active = well fitted curve in the direction sought with a large enough effect; inconclusive = small, poorly fitted or top-dose-only effect, or another doubt; inactive = no such curve, though single readings can be large; an effect the other way counts as inactive or inconclusive.
Note: nearly all actives have a fitted effect of over 35% in size.
Potency is the fitted concentration of half-maximal effect.

One assay can be described thus: Quantitative highthroughput screen to assess conditional lethalithy of P12 Ichikawa cells grown in RPMI1640 with untreated serum (RPMI+s) (AID 1963881). The conditions noted are these: ATP luminescence, 48 h; Potency: viability; series mostly up to 45.8 µM. A digest of the protocol: (§1)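 Each medium arm—HPLM with 10% dialyzed FBS, or RPMI1640 with 5 mM glucose and 10% untreated or dialyzed FBS—was screened against an 11-point, 3-fold compound titration for 48 h at 37 °C, with CellTiter-Glo luminescence as endpoint.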
`CC(=O)OCC(CCn1cnc2cnc(N)nc21)COC(C)=O`: the Potency result was “inactive”.

Consider `CNC(=O)c1ccc2cc(C3(O)CCn4cncc43)ccc2c1` (centres undefined), for which the Potency result is “inactive”.

`COc1ncc(-c2ccc3c(Nc4cc(Oc5cc(F)cc(F)c5)cc(C(=O)O)c4)c(S(=O)(=O)NC4CC4)cnc3c2)c(OC)n1`: the Potency result was “inactive”.

Consider `Cc1cc(C(C)Nc2ccccc2)c2nc(N3CCOCC3)cc(=O)n2c1` (centres undefined), for which the Potency entry was “inactive”.

For the compound `O=C1CCC[C@@H]2[C@H]3CCC[N+]4([O-])CCC[C@@H](CN12)[C@@H]34` (some centres undefined), the Potency entry was “inactive”.

Take `CN(CCOc1ccc(NS(C)(=O)=O)cc1)CCc1ccc(NS(C)(=O)=O)cc1`: the Potency entry is “inactive”.

On to `CC[C@@H]([C@H](C)O)n1ncn(-c2ccc(N3CCN(c4ccc(OCC5CO[C@@](Cn6cncn6)(c6ccc(F)cc6F)C5)cc4)CC3)cc2)c1=O` (some centres undefined), for which the Potency result was “inactive”.

Consider `O=C(c1ccc(F)cc1)C1CCN(CCn2c(=O)[nH]c3ccccc3c2=O)CC1`, for which the Potency entry was “inactive”.

On to `CC(O)C1C(=O)N2C(C(=O)O)=C(SC3CNC(C(=O)N(C)C)C3)C(C)C12` (centres undefined), for which the Potency entry was “inactive”.

For the compound `COc1ccc(F)c(F)c1C(=O)c1cnc(NC2CCN(S(C)(=O)=O)CC2)nc1N`, the Potency is 11.8 µM (active).

With `COc1ccc2c(Oc3ccc(NC(=O)c4c(C)n(CC(C)(C)O)n(-c5ccccc5)c4=O)cc3F)ccnc2c1`, the Potency result is “inactive”.

In the case of `CC1CNc2c(cccc2S(=O)(=O)N[C@@H](CCCN=C(N)N)C(=O)N2CC[C@@H](C)C[C@@H]2C(=O)O)C1` (some centres undefined), the Potency entry was “inactive”.

With `Cc1cnc(Nc2ccc(OCCN3CCCC3)cc2)nc1Nc1cccc(S(=O)(=O)NC(C)(C)C)c1`, the Potency result was “inactive”.

As to `CCCCN(CCCC)CCC(O)c1cc2c(Cl)cc(Cl)cc2c2cc(C(F)(F)F)ccc12` (centres undefined), the Potency was 13.2 µM (active).

For `CCn1c(-c2nonc2N)nc2cncc(CNC3CCNCC3)c21`, the Potency is 23.5 µM (active).

`NCCS(=O)(=O)O`: the Potency entry was “inactive”.

In the case of `C[C@@H](NCCCc1cccc(C(F)(F)F)c1)c1cccc2ccccc12`, the Potency entry was “inactive”.

Turning to `COc1ccc2[nH]cc(CCNC(C)=O)c2c1`, the Potency result was “inactive”.

In the case of `CCCOc1ccc(C(=O)OCCN(CC)CC)cc1N`, the Potency result is “inactive”.

Take `NCCc1cnc[nH]1`: the Potency entry is “inactive”.

Regarding `CC1CCN(c2cc(N3CCN(C)CC3)ccc2NC(=O)c2cc(C#N)c[nH]2)CC1`, the Potency result was “inactive”.

On to `COc1ccc([C@@H]2CNC(=O)C2)cc1OC1CCCC1`, for which the Potency result is “inactive”.

Take `CN1CC[C@@H](c2c(O)cc(O)c3c(=O)cc(-c4ccccc4Cl)oc23)[C@@H](O)C1`: the Potency was 0.662 µM (active).

With `Nc1ncnc2c1ncn2[C@@H]1O[C@H](CO)[C@@H](O)[C@@H]1O`, the Potency is 6.62 µM (active).

With `Cc1c(-c2ccnn2C)cc(C(=O)NCc2ccc(S(C)(=O)=O)cn2)c(=O)n1-c1cccc(C(F)(F)F)c1`, the Potency entry was “inactive”.

Regarding `COC(=O)Nc1cc(Nc2cc(NC3CC3)c3ncc(C#N)n3n2)c(Cl)c(N2CCN(C)CC2)c1`, the Potency is 14.8 µM (active).

As for `Cc1cc(Nc2ncnc3ccc(-c4ccc(CNCCS(C)(=O)=O)o4)cc23)ccc1Oc1ccn2ncnc2c1`, the Potency is 1.18 µM (active).

`O[C@@H](COc1cccc2ncccc12)CN1CCN(C2c3ccccc3[C@@H]3[C@H](c4ccccc42)C3(F)F)CC1` (some centres undefined): the Potency entry is “inactive”.

Turning to `CC1=CC(=O)c2ccccc2C1=O`, the Potency result is “inactive”.

On to `CN(C)c1nc(N(C)C)nc(N(C)C)n1`, for which the Potency entry was “inactive”.

For the compound `CNCc1ccc(-c2[nH]c3cc(F)cc4c3c2CCNC4=O)cc1`, the Potency entry was “inactive”.

Take `CC(NCCc1ccc(O)cc1)C(O)c1ccc(O)cc1` (centres undefined): the Potency entry was “inactive”.

Take `CN1CCN(Cc2ccc(NC(=O)Nc3ccc(Oc4cc(NC(=O)C5CC5)ncn4)cc3)cc2C(F)(F)F)CC1`: the Potency is 0.469 µM (active).

`CC(C)C[C@H](NC(=O)[C@@H](NC(=O)c1cccc(-c2ccccc2)n1)[C@@H](C)O)B(O)O`: the Potency was 0.0372 µM (active).

Take `Cc1nc(N)ncc1-c1nc(N2CCOCC2)c2sc(C(C)(C)O)cc2n1`: the Potency was 0.372 µM (active).

In the case of `Cn1cnc2c(F)c(Nc3ccc(Br)cc3Cl)c(C(=O)NOCCO)cc21`, the Potency was 0.662 µM (active).

With `COC(=O)N1CC2(CC2)C[C@H](C(=O)NO)[C@H]1C(=O)N1CCN(c2ccccc2)CC1`, the Potency was 2.34 µM (active).

Regarding `CN1CCC(COc2cnc(-c3cccc(Cn4nc(-c5cccc(C#N)c5)ccc4=O)c3)nc2)CC1`, the Potency entry is “inactive”.

Regarding `Oc1ccc(-c2nc(-c3ccc(F)cc3)c(-c3ccncc3)[nH]2)cc1`, the Potency was 16.6 µM (active).

For the compound `CCN(CC)CCNC(=O)c1ccc2nc(-c3ccccc3)c(-c3ccc(CN4CCC(n5c(=O)[nH]c6ccccc65)CC4)cc3)nc2c1`, the Potency was 4.69 µM (active).

The nature of the next assay: Quantitative highthroughput screen to assess conditional lethalithy of SEM cells grown in Human Plasma-Like Medium with dialyzed fetal bovine serum (HPLM+ds) (AID 1963882). The following applies: SEM B-ALL cells in HPLM+ds, CellTiter-Glo viability, 48 h; series mostly up to 45.8 µM. A digest of the protocol:
as §1
In general terms: ATP-based viability assays read luminescence as a measure of living cells.
As to `CC(=O)OCC(CCn1cnc2cnc(N)nc21)COC(C)=O`, the Potency entry is “inactive”.

Regarding `CNC(=O)c1ccc2cc(C3(O)CCn4cncc43)ccc2c1` (centres undefined), the Potency result is “inactive”.

Regarding `COc1ncc(-c2ccc3c(Nc4cc(Oc5cc(F)cc(F)c5)cc(C(=O)O)c4)c(S(=O)(=O)NC4CC4)cnc3c2)c(OC)n1`, the Potency entry is “inactive”.

As to `Cc1cc(C(C)Nc2ccccc2)c2nc(N3CCOCC3)cc(=O)n2c1` (centres undefined), the Potency result is “inactive”.

In the case of `O=C1CCC[C@@H]2[C@H]3CCC[N+]4([O-])CCC[C@@H](CN12)[C@@H]34` (some centres undefined), the Potency is 6.62 µM (active).

In the case of `CN(CCOc1ccc(NS(C)(=O)=O)cc1)CCc1ccc(NS(C)(=O)=O)cc1`, the Potency entry was “inactive”.

In the case of `COc1ccc(F)c(F)c1C(=O)c1cnc(NC2CCN(S(C)(=O)=O)CC2)nc1N`, the Potency was 4.69 µM (active).

In the case of `CC1CNc2c(cccc2S(=O)(=O)N[C@@H](CCCN=C(N)N)C(=O)N2CC[C@@H](C)C[C@@H]2C(=O)O)C1` (some centres undefined), the Potency result is “inactive”.

On to `Cc1cnc(Nc2ccc(OCCN3CCCC3)cc2)nc1Nc1cccc(S(=O)(=O)NC(C)(C)C)c1`, for which the Potency was 10.5 µM (active).

For the compound `CCCCN(CCCC)CCC(O)c1cc2c(Cl)cc(Cl)cc2c2cc(C(F)(F)F)ccc12` (centres undefined), the Potency result was “inactive”.

For `NCCS(=O)(=O)O`, the Potency entry was “inactive”.

Turning to `C[C@@H](NCCCc1cccc(C(F)(F)F)c1)c1cccc2ccccc12`, the Potency entry was “inactive”.

As to `COc1ccc2[nH]cc(CCNC(C)=O)c2c1`, the Potency entry was “inactive”.

With `CCCOc1ccc(C(=O)OCCN(CC)CC)cc1N`, the Potency entry was “inactive”.

For `NCCc1cnc[nH]1`, the Potency entry is “inactive”.

As for `CC1CCN(c2cc(N3CCN(C)CC3)ccc2NC(=O)c2cc(C#N)c[nH]2)CC1`, the Potency entry was “inactive”.

Turning to `COc1ccc([C@@H]2CNC(=O)C2)cc1OC1CCCC1`, the Potency result is “inactive”.

On to `Nc1ncnc2c1ncn2[C@@H]1O[C@H](CO)[C@@H](O)[C@@H]1O`, for which the Potency entry is “inactive”.

Take `Cc1c(-c2ccnn2C)cc(C(=O)NCc2ccc(S(C)(=O)=O)cn2)c(=O)n1-c1cccc(C(F)(F)F)c1`: the Potency entry was “inactive”.

`COC(=O)Nc1cc(Nc2cc(NC3CC3)c3ncc(C#N)n3n2)c(Cl)c(N2CCN(C)CC2)c1`: the Potency was 4.17 µM (active).

For `Cc1cc(Nc2ncnc3ccc(-c4ccc(CNCCS(C)(=O)=O)o4)cc23)ccc1Oc1ccn2ncnc2c1`, the Potency was 0.59 µM (active).

In the case of `O[C@@H](COc1cccc2ncccc12)CN1CCN(C2c3ccccc3[C@@H]3[C@H](c4ccccc42)C3(F)F)CC1` (some centres undefined), the Potency entry is “inactive”.

With `CC1=CC(=O)c2ccccc2C1=O`, the Potency is 16.6 µM (active).

With `CN(C)c1nc(N(C)C)nc(N(C)C)n1`, the Potency result was “inactive”.

For `CNCc1ccc(-c2[nH]c3cc(F)cc4c3c2CCNC4=O)cc1`, the Potency entry was “inactive”.

In the case of `CC(NCCc1ccc(O)cc1)C(O)c1ccc(O)cc1` (centres undefined), the Potency entry was “inactive”.

With `CN1CCN(Cc2ccc(NC(=O)Nc3ccc(Oc4cc(NC(=O)C5CC5)ncn4)cc3)cc2C(F)(F)F)CC1`, the Potency is 0.0209 µM (active).

Regarding `CC(C)C[C@H](NC(=O)[C@@H](NC(=O)c1cccc(-c2ccccc2)n1)[C@@H](C)O)B(O)O`, the Potency was 0.0148 µM (active).

For the compound `Cc1nc(N)ncc1-c1nc(N2CCOCC2)c2sc(C(C)(C)O)cc2n1`, the Potency was 0.148 µM (active).

As to `Cn1cnc2c(F)c(Nc3ccc(Br)cc3Cl)c(C(=O)NOCCO)cc21`, the Potency was 0.662 µM (active).

As to `COC(=O)N1CC2(CC2)C[C@H](C(=O)NO)[C@H]1C(=O)N1CCN(c2ccccc2)CC1`, the Potency was 1.17 µM (active).

For `CN1CCC(COc2cnc(-c3cccc(Cn4nc(-c5cccc(C#N)c5)ccc4=O)c3)nc2)CC1`, the Potency entry was “inactive”.

In the case of `Oc1ccc(-c2nc(-c3ccc(F)cc3)c(-c3ccncc3)[nH]2)cc1`, the Potency was 0.662 µM (active).

Consider `CCN(CC)CCNC(=O)c1ccc2nc(-c3ccccc3)c(-c3ccc(CN4CCC(n5c(=O)[nH]c6ccccc65)CC4)cc3)nc2c1`, for which the Potency is 0.166 µM (active).
